Common to all, as to assay: DAPPL (digital affinity profiling via proximity ligation, sequencing); 10 mM Tris-HCl pH 7.5, 50 mM NaCl, 1 mM DTT, 4% glycerol, room temperature, 30 min; GST-TFs on glutathione beads, 16-mer random dsDNA library, 0.1% formaldehyde crosslink after washing; high values mean tight binding
Common to all, as to conditions: protein: recombinant; tags: N-terminal GST; dsDNA, one strand shown

Test [1] deals with T1, FLI1 (Homo sapiens, UniProt Q01543 1-452).
T1 sequence: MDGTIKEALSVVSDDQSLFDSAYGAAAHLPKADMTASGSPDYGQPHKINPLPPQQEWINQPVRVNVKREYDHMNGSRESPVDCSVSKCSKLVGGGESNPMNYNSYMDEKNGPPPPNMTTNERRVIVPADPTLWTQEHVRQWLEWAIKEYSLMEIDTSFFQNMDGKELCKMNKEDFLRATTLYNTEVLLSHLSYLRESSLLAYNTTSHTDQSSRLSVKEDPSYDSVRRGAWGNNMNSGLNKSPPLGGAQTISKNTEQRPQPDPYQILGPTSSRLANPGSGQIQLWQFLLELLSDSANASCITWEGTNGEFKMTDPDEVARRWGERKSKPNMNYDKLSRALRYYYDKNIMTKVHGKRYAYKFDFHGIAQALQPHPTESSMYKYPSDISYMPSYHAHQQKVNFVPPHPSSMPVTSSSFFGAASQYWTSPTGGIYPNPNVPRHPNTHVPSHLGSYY
In a few lines: (§1)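 Beads coated with glutathione captured GST-fused human transcription factors that had been expressed in yeast, and the factors were then given DNA barcodes and pooled with a tag-only sample. The pools were incubated with 200 nmole of a random double-stranded 16-mer DNA library in Tris/NaCl/DTT/glycerol buffer for 30 min at room temperature, washed, crosslinked with 0.1% formaldehyde and proximity-ligated with BsaI/T4 ligase at 37 °C for 1 h. PCR amplification and Illumina NextSeq500 sequencing came last. Binding signal is each hexamer's read frequency for a factor divided by its frequency for the tag-only sample.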

For test [2], the target named is T2, ELK1 (Homo sapiens, UniProt P19419 1-428).
T2 sequence: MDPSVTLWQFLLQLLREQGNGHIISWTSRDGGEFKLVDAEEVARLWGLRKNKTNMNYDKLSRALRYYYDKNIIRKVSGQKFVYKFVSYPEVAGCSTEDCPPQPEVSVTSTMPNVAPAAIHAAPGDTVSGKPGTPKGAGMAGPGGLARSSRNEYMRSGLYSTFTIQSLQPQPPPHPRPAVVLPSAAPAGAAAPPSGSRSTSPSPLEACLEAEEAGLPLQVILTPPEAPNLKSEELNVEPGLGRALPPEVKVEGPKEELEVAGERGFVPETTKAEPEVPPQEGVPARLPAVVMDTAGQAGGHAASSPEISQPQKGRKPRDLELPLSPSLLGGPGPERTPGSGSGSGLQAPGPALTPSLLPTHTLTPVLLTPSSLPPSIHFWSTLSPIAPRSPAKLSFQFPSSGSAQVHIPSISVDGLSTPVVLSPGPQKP
The procedure, abridged:
as §1

Test [3] addresses T3, GABPA (Homo sapiens, UniProt Q06546 1-454).
T3 sequence: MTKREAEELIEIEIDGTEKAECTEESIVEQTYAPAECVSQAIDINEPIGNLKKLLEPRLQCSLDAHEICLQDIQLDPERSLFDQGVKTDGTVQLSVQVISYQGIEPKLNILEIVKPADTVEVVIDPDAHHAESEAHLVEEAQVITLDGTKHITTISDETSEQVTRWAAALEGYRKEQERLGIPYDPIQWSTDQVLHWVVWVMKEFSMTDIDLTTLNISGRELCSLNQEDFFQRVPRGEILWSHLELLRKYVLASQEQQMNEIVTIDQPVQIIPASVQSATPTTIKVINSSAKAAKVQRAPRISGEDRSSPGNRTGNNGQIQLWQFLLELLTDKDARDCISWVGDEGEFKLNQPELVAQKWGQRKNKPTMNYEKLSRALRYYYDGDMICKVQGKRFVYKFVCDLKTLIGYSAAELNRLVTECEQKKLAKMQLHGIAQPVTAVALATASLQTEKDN
In a few lines: as §1

Test [4] addresses T4, ERG (Homo sapiens, UniProt P11308 1-479).
T4 sequence: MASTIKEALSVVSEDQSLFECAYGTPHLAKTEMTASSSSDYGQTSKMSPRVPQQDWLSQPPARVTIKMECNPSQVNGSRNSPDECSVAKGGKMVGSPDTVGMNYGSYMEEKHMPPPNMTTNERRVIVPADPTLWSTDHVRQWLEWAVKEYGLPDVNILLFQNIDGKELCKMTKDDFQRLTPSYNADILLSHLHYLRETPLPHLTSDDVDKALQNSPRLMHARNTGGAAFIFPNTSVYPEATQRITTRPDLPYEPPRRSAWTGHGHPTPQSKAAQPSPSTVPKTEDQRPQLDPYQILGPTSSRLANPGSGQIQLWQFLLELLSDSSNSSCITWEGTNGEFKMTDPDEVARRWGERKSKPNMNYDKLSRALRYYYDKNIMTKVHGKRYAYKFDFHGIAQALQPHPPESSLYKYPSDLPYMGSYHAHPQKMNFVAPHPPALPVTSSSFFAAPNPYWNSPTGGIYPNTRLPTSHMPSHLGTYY
The procedure, abridged: as §1

The target in test [5] is ELF1 (Homo sapiens, UniProt P32519 1-619). In a few lines:
as §1

Test [6] deals with T5, EHF (Homo sapiens, UniProt Q9NZC4 1-300).
T5 sequence: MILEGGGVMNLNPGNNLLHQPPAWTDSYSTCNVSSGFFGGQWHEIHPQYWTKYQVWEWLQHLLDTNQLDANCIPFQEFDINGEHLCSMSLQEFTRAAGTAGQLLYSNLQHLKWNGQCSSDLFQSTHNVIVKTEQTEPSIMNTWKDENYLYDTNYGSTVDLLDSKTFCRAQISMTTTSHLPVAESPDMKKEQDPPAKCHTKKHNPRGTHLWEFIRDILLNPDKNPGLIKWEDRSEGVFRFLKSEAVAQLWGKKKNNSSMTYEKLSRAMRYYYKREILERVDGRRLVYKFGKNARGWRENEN
The procedure, abridged: as §1

Test [7] deals with SPIB (Homo sapiens, UniProt Q01892 1-262). The procedure, abridged:
as §1

The target in test [8] is T6, ELK3 (Homo sapiens, UniProt P41970 1-407).
T6 sequence: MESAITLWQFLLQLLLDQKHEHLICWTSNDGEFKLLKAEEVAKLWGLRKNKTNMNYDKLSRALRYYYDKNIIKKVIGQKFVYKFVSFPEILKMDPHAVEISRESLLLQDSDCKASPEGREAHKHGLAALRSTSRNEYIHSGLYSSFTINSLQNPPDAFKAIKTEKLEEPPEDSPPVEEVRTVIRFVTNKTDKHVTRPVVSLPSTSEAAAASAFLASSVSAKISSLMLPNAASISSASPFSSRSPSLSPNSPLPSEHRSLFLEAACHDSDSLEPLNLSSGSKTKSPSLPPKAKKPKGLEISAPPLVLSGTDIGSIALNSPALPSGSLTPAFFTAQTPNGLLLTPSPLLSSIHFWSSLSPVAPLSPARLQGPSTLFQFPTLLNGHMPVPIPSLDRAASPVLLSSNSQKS
In a few lines:
as §1

For test [9], the target named is T7, FEV (Homo sapiens, UniProt Q99581 1-238).
T7 sequence: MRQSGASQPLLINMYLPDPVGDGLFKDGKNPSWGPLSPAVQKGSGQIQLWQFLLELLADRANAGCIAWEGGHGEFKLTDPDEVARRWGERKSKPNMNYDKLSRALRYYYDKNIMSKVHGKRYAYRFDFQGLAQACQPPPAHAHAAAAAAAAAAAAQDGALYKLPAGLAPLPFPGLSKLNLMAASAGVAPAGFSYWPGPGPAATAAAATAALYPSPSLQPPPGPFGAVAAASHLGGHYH
In a few lines: as §1

Test [10] deals with ETV5 (Homo sapiens, UniProt P41161 1-510). In a few lines: as §1
ETV5, sequence (P41161 whole entry): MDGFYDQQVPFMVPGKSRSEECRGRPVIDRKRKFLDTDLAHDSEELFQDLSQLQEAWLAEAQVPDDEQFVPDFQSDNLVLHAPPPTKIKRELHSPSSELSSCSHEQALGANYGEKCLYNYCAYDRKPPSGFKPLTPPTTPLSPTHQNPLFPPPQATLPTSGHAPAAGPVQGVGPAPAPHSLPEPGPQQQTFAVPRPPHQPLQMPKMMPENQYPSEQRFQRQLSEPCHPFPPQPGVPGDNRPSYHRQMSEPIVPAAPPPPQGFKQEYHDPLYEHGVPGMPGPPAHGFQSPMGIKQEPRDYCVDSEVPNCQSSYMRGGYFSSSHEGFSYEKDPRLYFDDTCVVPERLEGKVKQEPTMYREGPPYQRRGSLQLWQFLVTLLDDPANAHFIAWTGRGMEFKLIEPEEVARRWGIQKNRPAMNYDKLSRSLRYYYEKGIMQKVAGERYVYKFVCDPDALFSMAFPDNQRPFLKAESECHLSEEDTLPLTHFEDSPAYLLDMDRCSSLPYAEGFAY
The target in test [11] is T8, SPIC (Homo sapiens, UniProt Q8N5J4 1-248).
T8 sequence: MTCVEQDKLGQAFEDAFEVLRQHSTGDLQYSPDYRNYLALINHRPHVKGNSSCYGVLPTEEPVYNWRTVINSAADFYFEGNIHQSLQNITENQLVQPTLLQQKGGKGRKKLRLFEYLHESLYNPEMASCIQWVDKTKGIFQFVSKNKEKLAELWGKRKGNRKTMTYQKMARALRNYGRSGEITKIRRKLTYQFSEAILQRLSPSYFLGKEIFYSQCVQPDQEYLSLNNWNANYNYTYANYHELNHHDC
In a few lines: as §1

The target in test [12] is ELF4 (Homo sapiens, UniProt Q99607 1-663). In a few lines:
as §1

Test [13] has as its target T9, ELK4 (Homo sapiens, UniProt P28324-2 1-405).
T9 sequence: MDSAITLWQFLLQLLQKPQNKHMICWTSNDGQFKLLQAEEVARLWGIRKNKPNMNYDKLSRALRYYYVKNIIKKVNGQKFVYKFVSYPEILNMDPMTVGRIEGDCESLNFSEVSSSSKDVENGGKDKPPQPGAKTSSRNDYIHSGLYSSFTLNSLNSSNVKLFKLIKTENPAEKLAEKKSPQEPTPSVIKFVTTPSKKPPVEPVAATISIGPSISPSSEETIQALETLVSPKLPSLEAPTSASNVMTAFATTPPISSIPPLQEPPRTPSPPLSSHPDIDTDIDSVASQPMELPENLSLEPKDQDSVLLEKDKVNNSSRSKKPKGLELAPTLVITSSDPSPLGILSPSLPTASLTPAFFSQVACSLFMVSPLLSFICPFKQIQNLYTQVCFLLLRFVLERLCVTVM
In a few lines: as §1

The target in test [14] is T10, ETV2 (Homo sapiens, UniProt O00321 1-342).
T10 sequence: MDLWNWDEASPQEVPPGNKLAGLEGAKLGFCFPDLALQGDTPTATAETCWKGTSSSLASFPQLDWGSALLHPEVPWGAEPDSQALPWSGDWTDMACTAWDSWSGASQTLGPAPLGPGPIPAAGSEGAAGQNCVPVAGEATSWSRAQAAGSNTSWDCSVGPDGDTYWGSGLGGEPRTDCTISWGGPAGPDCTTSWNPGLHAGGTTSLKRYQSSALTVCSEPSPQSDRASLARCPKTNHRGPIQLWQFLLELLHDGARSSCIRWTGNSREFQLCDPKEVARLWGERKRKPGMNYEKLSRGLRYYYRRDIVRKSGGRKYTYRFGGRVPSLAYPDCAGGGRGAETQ
The procedure, abridged: as §1

The target of test [15] is T11, ELF3 (Homo sapiens, UniProt P78545 1-371).
T11 sequence: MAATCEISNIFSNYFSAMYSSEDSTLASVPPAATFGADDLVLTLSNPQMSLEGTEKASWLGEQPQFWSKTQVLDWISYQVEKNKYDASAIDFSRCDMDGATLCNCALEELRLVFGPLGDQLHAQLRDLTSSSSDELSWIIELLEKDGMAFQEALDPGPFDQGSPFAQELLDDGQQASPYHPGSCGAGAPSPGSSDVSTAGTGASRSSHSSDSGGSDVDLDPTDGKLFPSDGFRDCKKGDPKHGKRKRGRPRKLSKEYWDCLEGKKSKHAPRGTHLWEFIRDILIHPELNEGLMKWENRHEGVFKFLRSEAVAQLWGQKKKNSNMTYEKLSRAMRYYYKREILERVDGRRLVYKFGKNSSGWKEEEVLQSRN
The procedure, abridged: as §1

Test [16] has as its target ETV1 (Homo sapiens, UniProt P50549 1-477). In a few lines: as §1

Our source for the binding signal values is PMC7862700, “An all-to-all approach to the identification of sequence-specific readers for epigenetic DNA modifications on cytosine”.

SPIB, sequence (Q01892 whole entry): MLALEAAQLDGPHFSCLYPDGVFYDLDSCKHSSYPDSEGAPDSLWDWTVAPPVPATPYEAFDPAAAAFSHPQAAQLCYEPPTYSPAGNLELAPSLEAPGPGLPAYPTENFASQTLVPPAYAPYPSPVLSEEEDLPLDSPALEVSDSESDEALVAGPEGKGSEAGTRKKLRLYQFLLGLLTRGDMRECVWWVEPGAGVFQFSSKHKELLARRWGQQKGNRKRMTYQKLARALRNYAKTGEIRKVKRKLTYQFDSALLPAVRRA
ELF4, sequence (Q99607 whole entry): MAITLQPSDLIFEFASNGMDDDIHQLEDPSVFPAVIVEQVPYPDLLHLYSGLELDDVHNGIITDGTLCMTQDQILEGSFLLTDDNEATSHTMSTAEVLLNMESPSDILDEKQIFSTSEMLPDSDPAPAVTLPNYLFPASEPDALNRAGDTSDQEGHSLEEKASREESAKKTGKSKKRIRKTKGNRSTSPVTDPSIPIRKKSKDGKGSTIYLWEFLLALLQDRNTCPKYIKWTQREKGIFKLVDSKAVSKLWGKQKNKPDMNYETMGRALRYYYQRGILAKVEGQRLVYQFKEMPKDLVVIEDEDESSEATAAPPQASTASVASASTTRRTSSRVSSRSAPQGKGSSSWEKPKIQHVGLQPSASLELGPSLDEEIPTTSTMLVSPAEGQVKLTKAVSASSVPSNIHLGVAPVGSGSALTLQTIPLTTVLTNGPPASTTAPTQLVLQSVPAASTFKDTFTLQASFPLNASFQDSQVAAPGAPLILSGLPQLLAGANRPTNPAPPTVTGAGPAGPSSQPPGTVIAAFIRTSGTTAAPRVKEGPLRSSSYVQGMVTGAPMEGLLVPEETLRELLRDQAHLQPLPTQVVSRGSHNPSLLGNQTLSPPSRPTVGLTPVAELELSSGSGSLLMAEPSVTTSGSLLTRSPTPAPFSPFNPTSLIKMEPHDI
ETV1, sequence (P50549 whole entry): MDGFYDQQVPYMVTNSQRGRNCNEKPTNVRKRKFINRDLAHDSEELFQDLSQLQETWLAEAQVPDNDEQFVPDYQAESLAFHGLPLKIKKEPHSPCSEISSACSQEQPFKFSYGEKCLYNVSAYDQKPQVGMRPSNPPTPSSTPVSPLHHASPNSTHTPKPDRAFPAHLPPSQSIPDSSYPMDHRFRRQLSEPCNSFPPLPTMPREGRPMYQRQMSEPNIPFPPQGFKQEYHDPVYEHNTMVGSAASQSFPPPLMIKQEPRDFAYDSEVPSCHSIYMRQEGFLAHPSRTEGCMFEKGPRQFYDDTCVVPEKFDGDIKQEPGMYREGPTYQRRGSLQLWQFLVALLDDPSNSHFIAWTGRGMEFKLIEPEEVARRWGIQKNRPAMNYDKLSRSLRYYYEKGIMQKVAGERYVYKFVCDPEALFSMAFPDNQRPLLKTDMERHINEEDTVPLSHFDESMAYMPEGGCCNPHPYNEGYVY
ELF1, sequence (P32519 whole entry): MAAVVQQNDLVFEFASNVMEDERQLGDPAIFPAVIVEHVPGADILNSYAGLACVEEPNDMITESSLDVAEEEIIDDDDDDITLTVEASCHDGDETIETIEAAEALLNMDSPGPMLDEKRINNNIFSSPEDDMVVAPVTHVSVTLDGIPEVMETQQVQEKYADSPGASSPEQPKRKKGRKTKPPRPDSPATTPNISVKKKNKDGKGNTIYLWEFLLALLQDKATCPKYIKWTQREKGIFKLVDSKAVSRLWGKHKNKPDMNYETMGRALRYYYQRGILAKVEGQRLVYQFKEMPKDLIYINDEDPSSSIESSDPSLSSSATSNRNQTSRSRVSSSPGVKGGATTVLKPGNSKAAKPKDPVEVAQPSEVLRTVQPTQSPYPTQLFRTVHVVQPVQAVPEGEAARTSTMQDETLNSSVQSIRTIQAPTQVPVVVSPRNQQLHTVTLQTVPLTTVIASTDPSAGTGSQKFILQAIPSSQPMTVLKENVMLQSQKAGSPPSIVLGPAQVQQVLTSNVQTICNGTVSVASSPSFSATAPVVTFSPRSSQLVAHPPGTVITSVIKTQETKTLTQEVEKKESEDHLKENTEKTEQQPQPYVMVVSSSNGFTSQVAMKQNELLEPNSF

For the sequence CACCTC, the binding signal in test [1] was 1.12 fold enrichment (6-mer frequency, TF over GST control); in [2] it was 1.15 fold enrichment (6-mer frequency, TF over GST control); in [3] it was 1.2 fold enrichment (6-mer frequency, TF over GST control); in [4] it was 1.17 fold enrichment (6-mer frequency, TF over GST control); in test [5], 1.2 fold enrichment (6-mer frequency, TF over GST control); in test [6], 1.27 fold enrichment (6-mer frequency, TF over GST control). The binding signal in [7] is 1.1 fold enrichment (6-mer frequency, TF over GST control); in test [8] it was 1.09 fold enrichment (6-mer frequency, TF over GST control); in test [9], 1.11 fold enrichment (6-mer frequency, TF over GST control); in test [10], 1.13 fold enrichment (6-mer frequency, TF over GST control); in test [11], 1.22 fold enrichment (6-mer frequency, TF over GST control); in [12], 1.23 fold enrichment (6-mer frequency, TF over GST control). The binding signal in test [13] is 1.14 fold enrichment (6-mer frequency, TF over GST control); in [14] it was 1.2 fold enrichment (6-mer frequency, TF over GST control); in [15] it was 1.1 fold enrichment (6-mer frequency, TF over GST control); in test [16] it was 1.19 fold enrichment (6-mer frequency, TF over GST control).

ACACCC: the binding signal is 1.18 fold enrichment (6-mer frequency, TF over GST control) in [1]; 1.16 fold enrichment (6-mer frequency, TF over GST control) in test [2]; 1.16 fold enrichment (6-mer frequency, TF over GST control) in test [3]; 1.11 fold enrichment (6-mer frequency, TF over GST control) in test [4]; 1.09 fold enrichment (6-mer frequency, TF over GST control) in test [5]; 1.11 fold enrichment (6-mer frequency, TF over GST control) in test [6]. For the same sequence, the binding signal in test [7] is 1.17 fold enrichment (6-mer frequency, TF over GST control); in [8], 1.08 fold enrichment (6-mer frequency, TF over GST control); in test [9] it was 1.08 fold enrichment (6-mer frequency, TF over GST control); in test [10], 1.08 fold enrichment (6-mer frequency, TF over GST control); in test [11] it was 1.19 fold enrichment (6-mer frequency, TF over GST control); in [12], 1.07 fold enrichment (6-mer frequency, TF over GST control). The binding signal in [13] was 1.05 fold enrichment (6-mer frequency, TF over GST control); in [14], 1.07 fold enrichment (6-mer frequency, TF over GST control); in test [15], 1.01 fold enrichment (6-mer frequency, TF over GST control); in test [16] it was 1.14 fold enrichment (6-mer frequency, TF over GST control).
